This is a sample that favours compounds with a hit; in the whole collection about 3.5% have one here.
SKN-1 inh = inhibitors of C. elegans SKN-1 | C. elegans VP596 Pgst-4::GFP/RFP ratio, acrylamide-induced, 24 h | inhibition, % at 21.8 µM | hit rate 0.49% among 360,000 | AID 624304;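 active means interference check ratio from 0.5 to 1.5 plus GFP to RFP signal ratio inhibition reaching or exceeding a fixed threshold, cut at about 30% in these data, passing the limit was not always enough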
M1 ag = human M1 muscarinic receptor agonism | AID 588814 | P11229 | hit rate 0.33% among 360,000 | CHO-K1 hM1, Fluo-8 calcium fluorescence, agonist mode; 0% DMSO, 100% acetylcholine EC100 | activation, % at 3 µM;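 active means activation above the run's mean compound activation plus 3 SD, cut at about 16% in these data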;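 further: peak over basal fluorescence ratio within a 140 s kinetic read after compound addition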
Myeloid diff MLP = myeloid differentiation induction; hit rate 1% among 360,000; ER-HoxA9 myeloid progenitors, lysozyme-GFP differentiation, flow cytometry; AID 624256; calls only at 10 µM;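 active means normalized GFP-positive differentiation at or above the plate's own cutoff, the solvent-only control mean plus 3 SD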;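 further: cells exposed to compound for four days before flow analysis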
M1 antag = blocks human M1 muscarinic receptor | hit rate 1.3% among 360,000 | CHO-K1 hM1, Fluo-8 calcium fluorescence, ACh EC80 antagonist | P11229 | AID 588852 | inhibition, % at 3 µM;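 active means percent inhibition above its own plate's cutoff, namely the mean of that plate's compound wells plus 3 SD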;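 further: peak over basal fluorescence ratio during 140 s after agonist addition; 0% = ACh EC80 plus DMSO and 100% = DMSO alone without agonist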
ATG4B inh = inhibitors of human ATG4B cysteine protease. ATG4B cleavage of LC3-PLA2, NBD-HPC fluorescence, 1 h. inhibition, % at 8.33 µM. hit rate 0.51% among 340,000. AID 504462; in the data active means inhibition above about 40%
Target sequence (Q9Y4P1 whole entry, looked up): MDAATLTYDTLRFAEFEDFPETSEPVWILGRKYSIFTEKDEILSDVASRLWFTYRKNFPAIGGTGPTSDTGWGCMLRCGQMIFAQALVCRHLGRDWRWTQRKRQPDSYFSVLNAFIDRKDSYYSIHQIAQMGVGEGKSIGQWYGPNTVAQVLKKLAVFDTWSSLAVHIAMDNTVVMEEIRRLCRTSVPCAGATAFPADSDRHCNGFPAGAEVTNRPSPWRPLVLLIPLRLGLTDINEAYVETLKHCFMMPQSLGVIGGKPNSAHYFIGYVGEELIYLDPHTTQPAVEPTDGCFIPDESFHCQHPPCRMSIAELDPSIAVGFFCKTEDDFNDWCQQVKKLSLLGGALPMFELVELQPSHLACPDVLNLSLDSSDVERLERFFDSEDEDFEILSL
CHRM1 PAM = positive allosteric modulators of human M1 muscarinic receptor; CHO-K1 hM1, Fluo-8 calcium fluorescence, ACh EC20; 0% = ACh EC20, 100% = maximal ACh; hit rate 0.088% among 360,000; activation, % at 3 µM; in the data active means activation above about 19%, passing the limit was not always enough
Myeloid diff = promotes myeloid progenitor differentiation | shares compounds with Myeloid diff MLP | hit rate 2% among 2,300 | ER-HoxA9 myeloid progenitors, GFP/Mac1 double-positive flow | calls only;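 active means share of green or green-and-red cells above 9 and 9% in run 1 or 4 and 3% in run 2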
GFP autofluor = flagged as fluorescent in myeloid differentiation counter-screen | hit rate 7.4% among 2,300 | fluorescence response, % (concentration not given with the values) | shares compounds with Myeloid diff MLP | AID 651707 | ER-HoxA9 myeloid progenitors, no estrogen, GFP autofluorescence flow cytometry; vehicle wells 0%, positive control 100%;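 active means over 5% cells positive for green fluorescent reporter, or over 2% positive for both it and APC stain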;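 further: range taken on the double positive population between DMSO and positive control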
The depositor's hits bear a star; i = inactive; u = inconclusive; x = no result shown; + = active, no number.

SMILES	SKN-1 inh	M1 ag	Myeloid diff MLP	M1 antag	ATG4B inh	CHRM1 PAM	Myeloid diff	GFP autofluor
O=C(Nc1sccc1C(=O)NCc1ccco1)c1cccnc1	-16.5	-1.3	i	2.4	-11.5	-4.2	i	0.0
O=c1oc2ccccc2c(Nc2ccccc2O)c1[N+](=O)[O-]	6.3	-7.1	+	-9.1	1.0	4.2	i	0.0
Cc1ccc(-c2nnc(-c3ccc(NC(=O)Cc4cccs4)cc3)o2)cc1	-8.7	4.4	+	-27.9	9.4	14.7	i	0.0
COc1cccc(CNC(=O)CCC2CCCN(C(=O)c3ccc(C)nc3)C2)c1 (centres undefined)	-3.8	-4.0	+	-10.4	-5.7	6.8	i	0.0
C=CCn1cc(/C=C/c2cc[n+](C)cc2)c2ccccc21	-43.9	-5.6	u	-30.9	-12.0	18.7	x	x
CC(C)C(=O)Nc1ccc2c(c1)nc(CCN1CCCCC1)n2C	-2.8	-10.7	i	-7.6	-3.1	6.1	x	x
O=C(Nc1cccc(C(F)(F)F)c1)c1cc(S(=O)(=O)N2CCCCC2)ccc1N1CCOCC1	15.4	-4.1	i	-0.2	-5.1	-4.3	i	0.0
Cc1ccc2c(c1)[C@H]1[C@H](CO2)[C@H](c2ccccc2)[C@]2(C)C(=O)Nc3cc(Cl)ccc3C(=O)N12	-11.0	-3.5	i	-13.8	5.3	10.4	x	x
c1ccc(Cn2ncc3c(NCc4ccco4)ncnc32)cc1	16.1	-1.8	i	-0.8	-2.4	1.4	i	0.3
O=C(Nc1cccc2ccccc12)/C(=C\c1cccc([N+](=O)[O-])c1)NC(=O)c1cccs1	12.5	-5.0	+	7.5	-14.1	-2.1	i	0.5
O=C1Nc2ccccc2C(=O)N2c3ccccc3NC(=O)C12 (centres undefined)	-9.7	-0.8	i	-31.7	x	7.1	x	x
COc1ccc(C(=O)N(C)Cc2cnn(Cc3ccccc3)c2)cc1S(=O)(=O)N1CCOCC1	7.3	-5.0	u	7.4	0.5	-4.5	x	x
CC(=O)c1c(C)[nH]c(C(=O)OCc2ccccc2)c1C	22.2	0.4	i	4.2	1.8	-2.7	x	x
COc1cccc(NC(=O)c2oc3ccccc3c2NC(C)=O)c1	-0.2	-2.8	i	9.4	-6.5	-2.8	x	x
COc1cc(C2C3=C(Nc4nc(N)[nH]c(=O)c42)c2ccccc2C3=O)ccc1O (centres undefined)	-1.3	-4.7	i	-15.5	3.7	2.2	x	x
O=C(Nc1ccccc1C(=O)O)c1cccc(NC(=O)c2ccccc2Br)c1	2.2	-0.6	i	-6.6	0.1	16.0	x	x
Oc1oc(-c2ccco2)nc1C=Nc1ccccc1	11.8	3.0	i	-4.6	-0.3	10.2	i	1.3
CC(=O)c1ccc(N2CCN(C(=O)CCCn3c(=O)[nH]c4ccc(Br)cc4c3=O)CC2)cc1	0.9	-2.3	i	-9.7	-6.5	0.9	x	x
COc1cccc(-c2ccc3c(c2)O[C@H](CN(C)C(=O)c2ccccc2F)[C@H](C)CN([C@H](C)CO)S3(=O)=O)c1	-5.9	0.9	i	-9.9	x	-5.1	x	x
O=C1CCC(=O)N1c1ccc(NC2CCN(Cc3ccccc3)CC2)c([N+](=O)[O-])c1	8.4	-8.1	i	13.3	-6.8	-12.7	x	x
CN1C(=O)S/C(=C\c2ccc(-n3cncn3)cc2)C1=O	-4.4	-1.1	i	3.2	0.7	7.5	x	x
Cc1ccc(S(=O)(=O)N2[C@@H](c3ccc4c(c3)OCO4)C(C(=O)O)=C[C@H]2CC2CCCC2)cc1	-1.4	-4.6	+	-9.9	10.1	8.7	i	0.0
COc1ccc(Cn2c(-c3ccc(OC)cc3)n[nH]c2=S)cc1	-12.4	-3.6	i	-17.8	-2.0	10.6	x	x
COc1ccc(/C=N/NC(=O)c2ccc(COc3ccccc3Cl)o2)c(OC)c1C	0.0	-5.2	i	-0.4	7.0	6.1	x	x
CC(=O)Nc1ccc(NC(=O)C(C)OC(=O)CCCOc2ccc(Cl)c(C)c2)cc1 (centres undefined)	9.9	1.1	i	6.2	-6.0	-2.6	x	x
SMILES	SKN-1 inh	M1 ag	Myeloid diff MLP	M1 antag	ATG4B inh	CHRM1 PAM	Myeloid diff	GFP autofluor
COc1ccc(NC(=O)c2ccc(-n3cncn3)c([N+](=O)[O-])c2)cc1OC	3.0	-0.4	i	-11.4	3.6	13.4	x	x
COC(=O)C1(CC2CC(c3cccc(Br)c3)=NO2)CCN(C(=O)OC(C)(C)C)CC1 (centres undefined)	-13.0	-5.6	i	-4.8	-11.2	-1.8	x	x
Cc1ccc(S(=O)(=O)Nc2nc3ccccc3nc2Nc2cccc(S(=O)(=O)N3CCCC3)c2)cc1	0.0	-1.4	i	-6.9	-8.6	3.5	x	x
NC(=O)NC(Cc1ccccc1)c1ccccc1 (centres undefined)	3.4	-1.1	+	-3.7	6.0	3.1	i	0.3
CCN(CC)S(=O)(=O)c1cc(OCC(N)=O)c(C)cc1Cl	-5.4	-5.9	i	-3.4	-4.3	-1.8	i	0.2
O=C(Nc1cc(Cl)ccc1N1CCOCC1)c1ccc(Br)o1	-5.4	-3.2	i	-7.2	-0.2	8.0	x	x
CCN(CC)c1ccc(C2NC(=O)NC(C)=C2C(=O)Nc2ccccc2)cc1 (centres undefined)	13.1	-3.4	+	10.1	-10.3	-7.0	i	7.5*
Cc1ccc(OCCOC(=O)c2cc(S(=O)(=O)N3CCCCC3)ccc2N2CCOCC2)cc1	10.3	-4.3	+	28.5*	-14.9	-10.6	i	0.0
CC(=O)N1c2ccc(S(=O)(=O)N3CCC(C(=O)N4CCC(C)CC4)CC3)cc2CC1C (centres undefined)	5.9	-3.7	u	-8.6	-2.1	4.5	x	x
Cc1ccc(C)c(-c2csc(NC(=O)C3=COCCO3)n2)c1	15.9	-6.2	i	-12.9	12.6	5.5	i	0.4
CN=Cc1nc(-c2ccccc2)oc1O	12.5	-0.5	i	-26.9	-1.6	5.6	x	x
Cc1nn(C2CCS(=O)(=O)C2)c(Cl)c1/C=C/C(=O)OCC(=O)Nc1ccc2c(c1)OCO2 (centres undefined)	-1.3	-2.7	i	-14.0	-11.2	3.0	x	x
COc1cc(/C=C2\CC/C(=C\c3cc(OC)c(OC)c(OC)c3)C2=O)cc(OC)c1OC	3.0	-4.5	+	-12.2	-3.7	8.8	i	0.0
N#C/C(=C/c1cccn1-c1cccc(C(=O)O)c1)c1ccc(F)cc1	-0.8	-7.6	+	-2.5	1.2	0.1	i	0.9
Cc1cc(/C=C2\SC(=S)NC2=O)c(C)n1-c1ccc(O)cc1	3.5	-1.2	i	-1.1	16.3	1.3	x	x
COc1ccc(-c2cc(C(=O)N3CCCCCC3)c3ccccc3n2)c(OC)c1	1.4	-4.3	+	2.4	-8.9	-2.4	i	0.5
O=C1CN(C(=O)COC(=O)CCSc2ccccc2Cl)c2ccccc2N1	4.5	-3.3	+	-4.5	-15.4	3.7	i	0.0
O=C(CNC1CCCC1)Nc1ccc(S(=O)(=O)N2CCCCC2)cc1	2.7	-10.2	i	-2.8	-0.2	0.0	x	x
CCC(CC)C(=O)Nc1nnc(S(=O)(=O)N2CCCC2)s1	-5.6	-9.2	i	-8.4	-1.2	6.3	x	x
COc1cccc(NC(=O)Nc2ccc(Cc3ccncc3)cc2)c1	-6.5	-0.1	+	4.0	-12.9	-7.0	i	0.6

Compound activity from PubChem BioAssay.
